# Records with an inconclusive call do not appear. Active and inactive are the calls of the source. Unless noted, the call rests on the fitted dose curve; in most records, active means well fitted cell-killing curve with a large enough effect; inconclusive means small, poorly fitted or top-dose-only effect, or effect the other way; inactive means no such curve, though single readings can be large or run the other way.
# How the values were obtained:
# [1] = Quantitative High-Throughput drug screen in 47 multiple myeloma cell lines against the NCATS MIPE library collection: UTMC2_PLB cell viability assay (AID 1919868); settings: CellTiter-Glo ATP luminescence, 48 h; viability (% of DMSO control): at 45.8 µM (top of the series) unless noted; further: nearly all actives have a fitted effect of over 55% in size
# Outline: (§1)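 Myeloma cells (500/well) treated with MIPE 4.0 compounds for 48 h at 37 °C, 5% CO2. Viability read as ATP via CellTiter-Glo luminescence after 5 min at RT; DMSO-only wells = 100%, media-only = 0% viability.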
# [2] = Quantitative High-Throughput drug screen in 47 multiple myeloma cell lines against the NCATS MIPE library collection: PE2_PLB cell viability assay (AID 1919869); further: nearly all actives have a fitted effect of over 35% in size
# Outline: as §1
# [3] = Quantitative High-Throughput drug screen in 47 multiple myeloma cell lines against the NCATS MIPE library collection: PCM6_Riken cell viability assay (AID 1919870); further: nearly all actives have a fitted effect of over 30% in size
# Outline: as §1
# [4] = Quantitative High-Throughput drug screen in 47 multiple myeloma cell lines against the NCATS MIPE library collection: RPMI8226_ATCC cell viability assay (AID 1919871); further: nearly all actives have a fitted effect of over 30% in size
# Outline: as §1
# [5] = Quantitative High-Throughput drug screen in 47 multiple myeloma cell lines against the NCATS MIPE library collection: OPM2_DSMZ cell viability assay (AID 1919872); further: nearly all actives have a fitted effect of over 30% in size
# Outline: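 Luminescent ATP measurement with CellTiter-Glo gives viability, scaled between DMSO-only wells (100%) and media-only wells (0%). Cells, 500 per well, faced library compounds for 48 hours at 37C.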
# [6] = Quantitative High-Throughput drug screen in 47 multiple myeloma cell lines against the NCATS MIPE library collection: KMS11_JCRBsus cell viability assay (AID 1919873); further: nearly all actives have a fitted effect of over 50% in size
# Outline: as §1
# [7] = Quantitative High-Throughput drug screen in 47 multiple myeloma cell lines against the NCATS MIPE library collection: KMS28BM_JCRB cell viability assay (AID 1919874); further: nearly all actives have a fitted effect of over 35% in size
# Outline: as §1
# [8] = qHTS drug screen for cell cycle checkpoint inhibitors in PARPi-resistant BRCA-mutant ovarian cancer cell lines. (AID 1963452; calls by dose curve); settings: PEO1/OlaR viability, CellTiter-Glo luminescence, 96 h; for Z-AUC: stronger effect = lower value
# Outline: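 PEO1, PEO4 and PEO1/OlaR ovarian cancer cells, 600 per well, exposed 96 h at 37C to a dilution series. Viability read by CellTiter-Glo luminescence, normalized to DMSO and empty wells; activity summarized as Z-AUC.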
# [9] = qHTS for identification of novel therapeutic agents for treatment of microphthalmiaassociated transcription factor (MiT) renal cell carcinoma (RCC) (AID 1963991; calls by dose curve); settings: CellTiter-Glo, 48 h; for Potency: active = Z-AUC below -0.8 in all three lines; for z-score: stronger effect = lower value
# Outline: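 Viability of three TFE3-fusion renal carcinoma lines measured by CellTiter-Glo after 48 h treatment with each of 1912 compounds at 11 concentrations. Responses scaled between DMSO (100%) and empty wells (0%) before curve fitting.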
# [10] = measured here: PEO1 parental Z-AUC
# [11] = TFE3-RCC UOK109 viability, measured here: UOK109 Z-AUC
# [12] = TFE3-RCC viability, measured here: UOK124 Z-AUC
# [13] = TFE3-RCC viability, measured here: UOK145 Z-AUC
# Potency means the concentration at half of the fitted maximal effect.
Structure (SMILES),Potency [1],Potency [2],Potency [3],Potency [4],Potency [5],Potency [6],Potency [7],Z-AUC [8],"Z-AUC [8, 10]",Z-AUC ([8]; measured here: PEO4 Z-AUC),Potency ([9]; TFE3-RCC UOK109 viability),"z-score [9, 11]","z-score [9, 12]","z-score [9, 13]",Potency [8]
O=C(c1ccc(Nc2nccc(-c3cc4ccccc4s3)n2)cc1)N1CCC(N2CCCC2)CC1,6620 nM (active),7430 nM (active),1870 nM (active),20900 nM (active),20900 nM (active),5900 nM (active),9350 nM (active),0.507 (inactive),0.645,0.0416,–,–,–,–,–
Nc1ncnc2c1c(-c1cnc3[nH]ccc3c1)nn2C1CCCC1,526 nM (active),1320 nM (active),1480 nM (active),166 nM (active),935 nM (active),46.9 nM (active),4180 nM (active),-1.87 (inactive),-2.04,-1.31,264 nM (active),-2.06,-1.51,-1.32,–
Cc1ccc(C(N)=O)cc1Nc1nccc(-c2cn(C(C)C)c3cnccc23)n1,6620 nM (active),3720 nM (active),2090 nM (active),16600 nM (active),14800 nM (active),4690 nM (active),5900 nM (active),-1.23 (inactive),-1.45,-1.25,–,–,–,–,–
CCOc1cc2ncc(C#N)c(Nc3ccc(F)c(Cl)c3)c2cc1NC(=O)C=CCN(C)C,296 nM (active),5900 nM (active),1660 nM (active),10500 nM (active),14800 nM (active),2640 nM (active),3320 nM (active),–,–,–,11.8 nM (active),-2.91,-1.47,-1.07,–
CC1COC2(CCN(c3nc(=O)c4cc(C(F)(F)F)cc([N+](=O)[O-])c4s3)CC2)O1 (stereo not given),inactive,inactive,inactive,inactive,inactive,inactive,inactive,0.328 (inactive),0.189,0.861,–,1.51,0.131,0.808,–
NC1(Cc2ccc(Cl)cc2)CCN(c2ncnc3[nH]ccc23)CC1,264 nM (active),7430 nM (active),5900 nM (active),14800 nM (active),18700 nM (active),10500 nM (active),4180 nM (active),–,–,–,–,–,–,–,–
COc1ccc(-n2nc(C(N)=O)c3c2C(=O)N(c2ccc(N4CCCCC4=O)cc2)CC3)cc1,inactive,inactive,inactive,inactive,inactive,inactive,inactive,1.05 (inactive),0.968,0.601,–,–,–,–,–
C=CCn1c(=O)c2cnc(Nc3ccc(N4CCN(C)CC4)cc3)nc2n1-c1cccc(C(C)(C)O)n1,148 nM (active),235 nM (active),469 nM (active),2350 nM (active),1180 nM (active),264 nM (active),418 nM (active),–,-1.63,-1.42,235 nM (active),-1.89,-1.72,-2.1,138 nM (active)
Cn1cncc1[C@@](N)(c1ccc(Cl)cc1)c1ccc2c(c1)c(-c1cccc(Cl)c1)cc(=O)n2C,833 nM (active),16600 nM (active),20900 nM (active),5260 nM (active),11800 nM (active),7430 nM (active),20900 nM (active),-0.153 (inactive),0.145,-0.275,–,–,–,–,–
CC(C)(C)c1cc(C(C)(C)C)c(NC(=O)c2c[nH]c3ccccc3c2=O)cc1O,inactive,inactive,inactive,inactive,inactive,inactive,inactive,1.31 (inactive),1.35,0.966,–,0.938,0.941,0.665,–
OCCCNc1cc(-c2ccnc(Nc3cccc(Cl)c3)n2)ccn1,41.8 nM (active),37.2 nM (active),16.6 nM (active),187 nM (active),235 nM (active),52.6 nM (active),93.5 nM (active),-1.99 (inactive),-2.3,-2.17,209 nM (active),-1.57,-0.939,-2.05,–
Cc1ccc(C(=O)Nc2ccc(CN3CCN(C)CC3)c(C(F)(F)F)c2)cc1C#Cc1cnc2cccnn12,590 nM (active),935 nM (active),1180 nM (active),11800 nM (active),5260 nM (active),1480 nM (active),7430 nM (active),–,–,–,–,–,–,–,–
Cc1cc(Nc2cc(CN3CCOCC3)c3nc(C)c(Cc4ccc(Cl)cc4F)n3n2)n[nH]1,2350 nM (active),5260 nM (active),16600 nM (active),2350 nM (active),inactive,1180 nM (active),14800 nM (active),-0.469 (inactive),-0.486,-1.95,–,–,–,–,–
C1=CCOCc2cc(ccc2OCCN2CCCC2)Nc2nccc(n2)-c2cccc(c2)OCC1,1480 nM (active),1660 nM (active),935 nM (active),5900 nM (active),7430 nM (active),1320 nM (active),2350 nM (active),–,–,–,–,–,–,–,–

# — PubChem BioAssay (NCATS)
